Results taken from PubChem BioAssay (NCATS).
Results filed as inconclusive are left out. Where a call stands in place of a potency, no number is given. Active and inactive are the calls of the source. Calls follow the shape of the dose curve; as a rule, active = well fitted cell-killing curve with a large enough effect; inconclusive = small, poorly fitted or top-dose-only effect, or effect the other way; inactive = flat fitted curve, though single readings scatter.

System: SKOV3
Test: Primary qHTS to identify gynecologic anti-cancer compounds using libraries of approved drugs and bioactive compounds (AID 1345084); also: nearly all actives have a fitted effect of over 55% in size
Conditions: Gynecologic cancer cell panel viability, ATPlite luminescence, 48 h; series mostly up to 57.5 µM
How it was run: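 Five-point cytotoxicity, 48 h drug exposure at 37 C, 5% CO2, on cells seeded 16 h beforehand. ATP content read by ATPlite luminescence.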
Potency is read from the fitted curve at half-maximal effect.

Row | Compound | Potency
1 | CC(C)NNC(=O)c1ccncc1 | inactive
2 | CCN(CC)CCNC(=O)c1cc(S(C)(=O)=O)ccc1OC | inactive
3 | c1cnc(N2CCN(Cc3ccc4c(c3)OCO4)CC2)nc1 | inactive
4 | NC1=NCC2c3ccccc3Cc3ccccc3N12 (stereo not drawn) | inactive
5 | CCCCCN(CCCCC)C(=O)C(CCC(=O)O)NC(=O)c1ccc(Cl)c(Cl)c1 (stereo not drawn) | inactive
6 | CN1C(=O)CC[C@H]1c1cccnc1 | inactive
7 | C[C@]12CC[C@@H]3c4ccc(O)cc4C[C@@H](CCCCCCCCCS(=O)CCCC(F)(F)C(F)(F)F)[C@H]3[C@@H]1CC[C@@H]2O (stereo partly drawn) | inactive
8 | CCCN1C[C@H](CSC)C[C@@H]2c3cccc4[nH]cc(c34)C[C@H]21 | inactive
9 | O=C(O)CN(CCN(CC(=O)O)CC(=O)O)CCN(CC(=O)O)CC(=O)O | inactive
10 | CCc1c(C)[nH]c2c1C(=O)C(CN1CCOCC1)CC2 (stereo not drawn) | inactive
11 | Cc1ccc(/C(=C\CN2CCCC2)c2ccccn2)cc1 | inactive
12 | CC[N+](C)(C)c1cccc(O)c1 | inactive
13 | Cc1ccc(Cl)c(Nc2ccccc2C(=O)O)c1Cl | inactive
14 | CN1C[C@H](C(=O)N[C@]2(C)O[C@@]3(O)[C@@H]4CCCN4C(=O)[C@H](Cc4ccccc4)N3C2=O)C[C@@H]2c3cccc4[nH]cc(c34)C[C@H]21 | inactive
15 | O=C(CCCN1CCC(O)(c2cccc(C(F)(F)F)c2)CC1)c1ccc(F)cc1 | inactive
16 | C[n+]1cc2c3c(ccc2c2ccc4cc5c(cc4c21)OCO5)OCO3 | 3.55 µM (active)
17 | CCCN(CCC)C(=O)C(CCC(=O)O)NC(=O)c1ccccc1 (stereo not drawn) | inactive
18 | CC1=C(C)C(=O)C(CCCCC#CCCCC#CCO)=C(C)C1=O | inactive
